# Bioassay records from PubChem.
# This is a sample that favours compounds with a hit; in the whole collection about 3.8% have one here.
# A549 tox: A549 cytotoxicity, counter-screen for Nrf2 inhibitors; A549 ARE-Fluc cells, CellTiter-Fluor viability, 18-24 h; Potency, µM (series often up to 46 µM), for inactives: top-dose activity change, negative = cytotoxicity, usual class: inhibitors; 0.16% of 390,000 active; AID 504648; also: % is scaled to controls: 0 for no effect and ±100 for the full control effect
#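 A549 ARE_Fluc cells in 5% FBS OPTI-MEM were exposed to compounds in concentration-response for 18-24 h at 37 deg C. Viability was read by CellTiter-Fluor fluorescence (Ex 405/Em 525) after 30 min, before the luciferase read.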
# HepG2 tox: HepG2 cytotoxicity, counter-screen for TGF-b inhibitors; HepG2 CAGA-GFP viability, ATP luminescence, 18 h; 0.76% of 410,000 active; Potency, µM (doses to about 46.1 µM), for inactives: at the top dose activity change, negative = cytotoxicity, most hits filed as cytotoxic
#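 CellTiter-Glo luminescence gave cytotoxicity after 18 hours at 37 degrees C. The cells were HepG2 CAGA-GFP in 1% FBS DMEM, stimulated with 500 pg/mL TGF-beta after compound addition. %Activity was normalised to no-cell wells (complete cell-killing) and DMSO (no toxicity), and curves were fitted and classified.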
# ATXN viability: cell viability loss in ATXN counter-screen. 0.49% of 400,000 active. S2 cells (HEK-293 line with an ATXN2-luciferase reporter) viability, CellTiter-Fluor protease fluorescence, 24 h. Potency, µM (titrated, usually from 56.7 µM), hits mostly cytotoxic. AID 651635; also: nearly all actives have a fitted effect of over 40% in size
# Nrf2 inh: blocks Nrf2 signaling | A549 ARE-Fluc reporter, luciferase luminescence, 18-24 h | Potency, µM (series often up to 46 µM), inactives show top-dose activity change, negative = inhibition, most hits filed as inhibitors | 2.1% of 360,000 active | AID 504444; also: % is scaled to controls: 0 for no effect and ±100 for the full control effect; nearly all actives have a fitted effect of over 60% in size
#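 Concentration-response testing used A549 ARE_Fluc cells at 5000 cells/well. Following an 18-24 h compound incubation, viability was read by fluorescence (Ex 405/Em 525) and luciferase output by luminescence.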
# TGFb SMAD3 inh: inhibitors of TGF-b signaling | 1.2% of 410,000 active | HepG2 CAGA-GFP TGF-b/SMAD3 reporter, GFP fluorescence, 18 h; TGF-beta stimulated, 500 pg/mL final | Potency, µM (top dose mostly 46.1 µM), for inactives: at the highest dose activity, negative = inhibition, usual class: inhibitors; also: % is scaled to controls: 0 for no effect and ±100 for the full control effect; nearly all actives have a fitted effect of over 65% in size
#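 Read-out: total well GFP (ex488/em500-530) summed from mean per-cell fluorescence. Cells: HEPG2 CAGA-GFP, 1% FBS DMEM, 18 h at 37 degrees C with 500 pg/mL final TGF-beta. Unstimulated wells served as the full-inhibition control; stimulated DMSO wells = 0%.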
# ATXN2 expr inh: inhibitors of ATXN2 expression | HEK-293 ATXN2-luciferase reporter, luminescence, 24 h | Potency, µM (doses to about 57 µM), inactives show top-dose activity change, negative = inhibition, usual class: inhibitors | 0.72% of 360,000 active | AID 1745845; also: % is scaled to controls: 0 for no effect and ±100 for the full control effect; nearly all actives have a fitted effect of over 55% in size
#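 qHTS (up to 57 uM final) was run with 24 h compound exposure of reporter cells at 37 °C. Each well was multiplexed: SteadyGlo luminescence measured ATXN2-luciferase expression after a fluorogenic Gly-Phe-AFC viability readout (25 uM final).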
# Starred values were filed as active, the others as inactive; i = inactive; ? = inconclusive; nt = not tested or not shown; ! = repeats disagree; [ ] = another dose, or the depositor's remark. Calls follow the shape of the dose curve; as a rule, active = well fitted curve in the direction sought with a large enough effect; inconclusive = small, poorly fitted or top-dose-only effect, or another doubt; inactive = no such curve, though single readings can be large; an effect the other way counts as inactive or inconclusive. Potency is read from the fitted curve at half-maximal effect.
SMILES,A549 tox,HepG2 tox,ATXN viability,Nrf2 inh,TGFb SMAD3 inh,ATXN2 expr inh
O=S(=O)(c1ccccc1Cl)N1CCCC1c1nc(-c2ccccc2Cl)no1 (stereo unspecified),-16%,-27%,i,16µM*,-1%,-6%
COc1cccc(NC(=O)Cn2c(=O)n(-c3ccc(Cl)cc3)c(=O)c3sc4ccccc4c32)c1,-10%,-24%,nt,9%,0%,nt
Clc1ccc(Cn2c(-c3cccnc3Cl)nc3ccccc32)c(Cl)c1,?,-19%,i,18µM*,-4%,-9%
O=C1c2ccccc2C(c2nnnn2-c2ccc3c(c2)OCCO3)N1Cc1cccs1 (stereo unspecified),nt,nt,i,nt,nt,-6%
CC1=C(C(=O)OC2CCCCCC2)C(c2c(Cl)cccc2Cl)CC(=O)N1 (stereo unspecified),-10%,-103%,i,21µM*,?,?
O=C(NC(=S)Nc1nc2c(ccc3ccccc32)s1)c1cccs1,0%,0%,i,8%,-15%,12%
O=S(=O)(N=C1C=CC(=NS(=O)(=O)c2ccccc2)c2ccccc21)c1ccccc1,nt,-117%,i,nt,?,nt
Cc1cccc(C)c1OCc1cc(C(=O)N(Cc2c(C)nn(C)c2C)C2CC2)no1,-8%,-28%,i,23µM*,?,?
COc1ccc2nc(C)cc(N/N=C/c3cccc(OC)c3O)c2c1,-3%,-101%,nt,-5%,?,?
CCOC(=O)c1nnn(CC(=O)NC(=O)Nc2cccc(CC)c2)c1C(=O)OCC,-4%,11µM*!,i,-11%,?,2%
COc1cc2c(cc1OC)C(COc1ccc([N+](=O)[O-])cc1)NCC2 (stereo unspecified),-2%,7%,i,-3%,11%,-9%
N=c1n(CCN2CCCCC2)c2ccccc2n1CC(=O)c1cccc([N+](=O)[O-])c1,-5%,13µM*,?,2%,?,?
CCN(C1CCCCC1)S(=O)(=O)CCNC(=O)c1ccccc1,-3%,4%,i,-1%,-10%,3%
CC(C)Oc1cc(NC(=O)CSCC(=O)Nc2cccc(C(F)(F)F)c2)c(Cl)cc1Cl,2%,-87%,?,6%,11µM*,?
CCc1ccc(NC(=O)CC2C(=O)N(c3cccc(C)c3)C(=O)N2CCC(C)C)cc1 (stereo unspecified),-20%,-24%,nt,-21%,?,nt
COc1ccc(NC(=O)c2cc(S(=O)(=O)Nc3ccc(OC)cc3)cs2)cc1,0%,-16%,i,?,?,nt
CCCCN1/C(=C/c2ccc3ccccc3[n+]2CC)Sc2ccccc21,?,-30%,16µM*,?,67%,?
Cc1ccc2occ(CC(=O)Nc3ccc(S(N)(=O)=O)cc3)c2c1,2%,-5%,i,5%,1%,-8%
COc1ccc(OC)c(-c2csc(NC(=O)Cc3ccc(F)cc3)n2)c1,-2%,19%,i,?,?,-10%
Cc1cccc(Cc2c(C)nc3c(C(=O)NCc4ccco4)cnn3c2C)c1,?,-113%,i,23µM*,18µM*,-33%
CCN(CC)S(=O)(=O)c1cccc(S(=O)(=O)N2CCCCC2)c1,-2%,4%,i,5%,1%,0%
Cc1cc(C)n2c(Nc3ccc(Cl)cc3)c(-c3ccsc3)nc2n1,4%,-20%,nt,-10%,-14%,nt
Cc1ccc(-c2ccccc2C#N)cc1,nt,nt,i,nt,nt,4%
CCCCCc1ccc(OCCCC[n+]2ccccc2)c(CCCCC)c1,?,-157%,?,18µM*,?,14µM*
Cc1nc([N+](=O)[O-])c(C(=O)OCc2cccc(Br)c2)n1C,-1%,0%,i,2%,7%,4%
SMILES,A549 tox,HepG2 tox,ATXN viability,Nrf2 inh,TGFb SMAD3 inh,ATXN2 expr inh
Cc1ccccc1-c1ocnc1C(=O)Nc1ccccc1NC(=O)c1ccccn1,-10%,-77%,?,-4%,11µM*,-37%
COc1ccc(NC(=O)CN2CCN(C(=O)N3CCOCC3)CC2)cc1,1%,3.5µM*,i,3%,0%,-4%
CNc1ccc(/C=C/c2ccccc2)cc1,nt,-33%,nt,nt,-24%,nt
Cc1ccc(N(Cc2ccccc2)C(=O)c2ccc(C)c(S(=O)(=O)N3CCOCC3)c2)cc1,-18%,-12%,i,15µM*,-15%,nt
CC1=CC2=NC(=O)C(c3ccccc3)C(=O)N2C=C1 (stereo unspecified),1%,6%,i,16%,6%,18%
Cc1ccc2[nH]c(O)c(N=Nc3nc4ccccc4s3)c2c1,-22%,-12%,13µM*,?,-16%,?
CC(=O)Nc1ccc(NC(=O)CCc2nc3sc4c(c3c(=O)[nH]2)CCCC4)cc1,-8%,3%,i,6%,1%,3%
COc1cc2c(cc1OC)C1=NC(=O)CN1C(SCc1ccccc1C)=N2,-15%,-1%,nt,9.2µM*,-4%,nt
O=C(CCN1C(=O)/C(=C/c2ccccc2Cl)SC1=S)NNC(=O)c1cccnc1,-4%,-17%,?,4%,-1%,9%
O=C(COC(=O)/C=C/c1ccc(OC(F)F)cc1)Nc1cccc(S(=O)(=O)N2CCOCC2)c1,4%,-7%,i,?,13%,-9%
Cc1cccc(C(=O)OCC(=O)NCCCc2ccccc2)c1,11%,-9%,i,2%,15%,6%
O=C(c1cc(COc2ccc3ncccc3c2)on1)N1CCCC(O)C1 (stereo unspecified),-7%,-12%,i,?,-7%,-1%
CS(=O)(=O)Nc1cccc2cccnc12,10%,-29%,i,22%,?,-8%
CCc1ccc(OCCn2c(C3CC(=O)N(Cc4ccc(F)cc4)C3)nc3ccccc32)cc1 (stereo unspecified),-17%,-111%,nt,15µM*,?,?
COc1cccc(S(=O)(=O)N(C)C[C@H]2OCc3cnnn3CCCC(=O)N([C@H](C)CO)C[C@H]2C)c1,nt,18µM*,i,nt,-6%,-2%
CCN(CC)C(=O)C1CCN(S(=O)(=O)c2ccc3oc4ccccc4c3c2)CC1,-4%,-4%,?,21µM*,-21%,-23%
COc1cc(/C=C/CNC[C@H]2O[C@@H](n3cnc4c(N)ncnc43)[C@H](O)[C@@H]2O)ccc1O,nt,-4%,i,nt,1%,11%
C[C@]1(CO)CN(c2cc(C(=O)Nc3ccc4c(c3)-c3c(c(C(N)=O)nn3-c3ccc(F)cc3)CC4)c(Cl)cn2)C[C@@]1(C)CO,nt,nt,nt,nt,nt,8.6µM*
CCOc1ccc(S(=O)(=O)N2CCN(C(=O)c3cc4ccccc4o3)CC2)cc1,-15%,-6%,i,-10%,?,?
